A short description of experiment [1]: NCI Yeast Anticancer Drug Screen. Data for the rad50 strain (AID 155).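 Note: 0% = growth of vehicle-only cultures of the same strain.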 The note with it: S. cerevisiae rad50 strain growth inhibition, active compounds read high. A digest of the protocol: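 Inhibition values express reduced yeast growth in compound-treated cultures relative to vehicle-treated controls.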
Experiment [2] in a line: NCI Yeast Anticancer Drug Screen. Data for the mec2-1 strain (AID 157). The note with it: S. cerevisiae mec2-1 strain, active compounds read high. A digest of the protocol:
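Readout is yeast growth inhibition, normalised to vehicle-treated controls, in the mec2-1 strain exposed to compound.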

Experiment [3] can be described thus: NCI Yeast Anticancer Drug Screen. Data for the sgs1 mgt1 strain (AID 161).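 Note: 0% = growth of cultures given vehicle only.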 The note with it: S. cerevisiae sgs1 mgt1 strain, active compounds read high. A digest of the protocol:
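Growth of a repair-deficient yeast mutant was monitored after compound treatment and expressed as inhibition relative to vehicle-treated cultures.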

Experiment [4] can be described thus: NCI Yeast Anticancer Drug Screen. Data for the cln2 rad14 strain (AID 165).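 Note: 0% = growth equal to vehicle treated cultures.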 The note with it: S. cerevisiae cln2 rad14 strain, active compounds read high. A digest of the protocol: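 Relative to vehicle controls, growth inhibition of compound-treated cln2 rad14 yeast was recorded.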
Experiment [5] is described as follows: NCI Yeast Anticancer Drug Screen. Data for the bub3 strain (AID 167). As to conditions: S. cerevisiae bub3 mutant strain, active compounds read high. A digest of the protocol:
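Steps: expose the mutant yeast strain to compound; grow alongside vehicle-treated cultures; measure growth; express inhibition against the vehicle cultures.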

Experiment [6] in a line: NCI Yeast Anticancer Drug Screen. Data for the mlh1 rad18 strain (AID 175). The note with it: S. cerevisiae mlh1 rad18 strain growth inhibition, active compounds read high. A digest of the protocol: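 Test agents were incubated with a yeast strain of defined genotype (DNA damage repair defect). Inhibition of growth was derived by comparison with vehicle-exposed cultures.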
The mark [7] stands for this setting: at 5.0 µM (retest, dose inferred, filed as 0.5).
Where [8] appears, read: at 50.0 µM (retest, dose inferred, filed as 5.0).

Values joined by “and” are separate entries in the source; they are usually repeats but may differ in a detail not shown here. Equal entries are not always repeated. This is part of a sample that, as a whole, favours compounds with a hit. Of some 79,000 tested, about 15% had one in any assay. Unmarked numbers belong to inactive results. Active and inactive are the calls of the source. Cut-off read from the data, not from the text of the source: active = growth inhibition above about 70%; inactive = the rest.

For the compound `CC1=CC2OC3CC4OC(=O)/C=C/C=C/C(C(C)O)OCC(O)C(C)CC(=O)OCC2(CC1O)C4(C)C31CO1` (configuration not stated), the growth inhibition is 39% in experiment [1] (setting [7]); 96% (active) in experiment [1] (setting [8]); 90.4% (active) in experiment [1] (at 50.0 µM); 40% in experiment [2] (setting [7]); 99% (active) in experiment [2] (setting [8]); 91.9% (active) in experiment [2] (at 50.0 µM). The growth inhibition in experiment [3] (setting [7]) was 48%; in experiment [3] (setting [8]), 94% (active); in experiment [3] (at 50.0 µM), 92.2% (active); in experiment [4] (setting [7]) it was 34%; in experiment [4] (setting [8]), 94% (active); in experiment [4] (at 50.0 µM), 90.3% (active). Besides, the growth inhibition in experiment [5] (setting [7]) was 25%; in experiment [5] (setting [8]), 95% (active); in experiment [5] (at 50.0 µM), 91% (active); in experiment [6] (setting [7]), 42%; in experiment [6] (setting [8]), 98% (active); in experiment [6] (at 50.0 µM), 89.2% (active).

In the case of `Nc1c(Cl)cccc1C(=O)O`, the growth inhibition is 3% in experiment [1] (setting [7]); 4% in experiment [1] (setting [8]); 54% in experiment [1] (at 50.0 µM); -2% in experiment [2] (setting [7]); 0% in experiment [2] (setting [8]); 26.8% in experiment [2] (at 50.0 µM). Besides, the growth inhibition in experiment [3] (setting [7]) was 1%; in experiment [3] (setting [8]) it was 6%; in experiment [3] (at 50.0 µM), 45.7%; in experiment [4] (setting [7]), -4%; in experiment [4] (setting [8]), -7%; in experiment [4] (at 50.0 µM), 13.4%. Also, the growth inhibition was 3% in experiment [5] (setting [7]); 1% in experiment [5] (setting [8]); 23.9% in experiment [5] (at 50.0 µM); 2% in experiment [6] (setting [7]); 5% in experiment [6] (setting [8]); 34.9% in experiment [6] (at 50.0 µM).

As for `[I][Hg][I].c1ccc(N=P(c2ccccc2)(c2ccccc2)c2ccccc2)cc1`, the growth inhibition in experiment [1] (setting [7]) is 99% (active); in experiment [1] (setting [8]), 99% (active); in experiment [1] (at 50.0 µM), 99.3% (active); in experiment [2] (setting [7]), 100% (active); in experiment [2] (setting [8]), 100% (active); in experiment [2] (at 50.0 µM), 99.6% (active). The growth inhibition is 100% (active) in experiment [3] (setting [7]); 99% (active) in experiment [3] (setting [8]); 99.6% (active) in experiment [3] (at 50.0 µM); 99% (active) in experiment [4] (setting [7]); 99% (active) in experiment [4] (setting [8]); 98.7% (active) in experiment [4] (at 50.0 µM). Further, the growth inhibition in experiment [5] (setting [7]) was 99% (active); in experiment [5] (setting [8]), 99% (active); in experiment [5] (at 50.0 µM), 99.3% (active); in experiment [6] (setting [7]), 99% (active); in experiment [6] (setting [8]) it was 99% (active); in experiment [6] (at 50.0 µM) it was 99.3% (active).

On to `COC1=CC(C)(C)C=C([Se][Se]C2=CC(C)(C)C=C(OC)C2=O)C1=O`, for which the growth inhibition in experiment [1] (setting [7]) is 82% (active); in experiment [1] (setting [8]) it was 79% (active); in experiment [1] (at 50.0 µM), 83.5% (active); in experiment [2] (setting [7]), 83% (active); in experiment [2] (setting [8]) it was 76% (active); in experiment [2] (at 50.0 µM), 88.9% (active). Besides, the growth inhibition in experiment [3] (setting [7]) is 86% (active); in experiment [3] (setting [8]), 87% (active); in experiment [3] (at 50.0 µM), 83% (active); in experiment [4] (setting [7]), 77% (active); in experiment [4] (setting [8]), 75% (active); in experiment [4] (at 50.0 µM) it was 68.5%. Further, the growth inhibition in experiment [5] (setting [7]) is 71% (active); in experiment [5] (setting [8]) it was 61%; in experiment [5] (at 50.0 µM), 64.7%; in experiment [6] (setting [7]) it was 81% (active); in experiment [6] (setting [8]) it was 79% (active); in experiment [6] (at 50.0 µM) it was 85.5% (active).

As for `COC1NC(=O)NC(=O)C1=[N+]=[N-]` (configuration not stated), the growth inhibition in experiment [1] (setting [7]) was -152%; in experiment [1] (setting [8]), -50%; in experiment [1] (at 50.0 µM), 31.6%; in experiment [2] (setting [7]) it was -44%; in experiment [2] (setting [8]), -39%; in experiment [2] (at 50.0 µM), 9.25%. Also, the growth inhibition in experiment [3] (setting [7]) was -60%; in experiment [3] (setting [8]) it was -33%; in experiment [3] (at 50.0 µM) it was 1.3%; in experiment [4] (setting [7]), -54%; in experiment [4] (setting [8]), -55%; in experiment [4] (at 50.0 µM) it was 27.6%. For the same compound, the growth inhibition in experiment [5] (setting [7]) is -58%; in experiment [5] (setting [8]) it was -55%; in experiment [5] (at 50.0 µM), -17.7%; in experiment [6] (setting [7]) it was -120%; in experiment [6] (setting [8]), -136%; in experiment [6] (at 50.0 µM), 21.9%.

`CC1(C)CC(=O)C([Se]C2=C(O)CC(C)(C)CC2=O)=C(O)C1`: the growth inhibition in experiment [1] (setting [7]) is 96% (active); in experiment [1] (setting [8]) it was 99% (active); in experiment [1] (at 50.0 µM) it was 99.6% (active); in experiment [2] (setting [7]) it was 91% (active); in experiment [2] (setting [8]) it was 99% (active); in experiment [2] (at 50.0 µM) it was 99.8% (active). Also, the growth inhibition in experiment [3] (setting [7]) is 86% (active); in experiment [3] (setting [8]), 99% (active); in experiment [3] (at 50.0 µM), 99.8% (active); in experiment [4] (setting [7]), 35%; in experiment [4] (setting [8]), 99% (active); in experiment [4] (at 50.0 µM), 99.4% (active). Further, the growth inhibition in experiment [5] (setting [7]) was 40%; in experiment [5] (setting [8]) it was 99% (active); in experiment [5] (at 50.0 µM) it was 99.6% (active); in experiment [6] (setting [7]), 94% (active); in experiment [6] (setting [8]), 99% (active); in experiment [6] (at 50.0 µM), 99.3% (active).

In the case of `c1ccc([Te][Te]c2ccccc2)cc1`, the growth inhibition is 62% in experiment [1] (setting [7]); 90% (active) in experiment [1] (setting [8]); 17.6% in experiment [1] (at 50.0 µM); 22% in experiment [2] (setting [7]); 68% in experiment [2] (setting [8]); 36.2% in experiment [2] (at 50.0 µM). The growth inhibition was 40% in experiment [3] (setting [7]); 79% (active) in experiment [3] (setting [8]); 75% (active) in experiment [3] (at 50.0 µM); 49% in experiment [4] (setting [7]); 63% in experiment [4] (setting [8]); 71.2% (active) in experiment [4] (at 50.0 µM). Besides, the growth inhibition in experiment [5] (setting [7]) is 52%; in experiment [5] (setting [8]), 68%; in experiment [5] (at 50.0 µM), 41.5%; in experiment [6] (setting [7]) it was 56%; in experiment [6] (setting [8]), 88% (active); in experiment [6] (at 50.0 µM), 86% (active).

As for `CN1CN(c2ccccc2)C2(CCN(C3Nc4ccccc4O3)CC2)C1=O` (configuration not stated), the growth inhibition in experiment [1] (setting [7]) was 7%; in experiment [1] (setting [8]), 33%; in experiment [1] (at 50.0 µM) it was 40%; in experiment [2] (setting [7]), 2%; in experiment [2] (setting [8]), 26%; in experiment [2] (at 50.0 µM), 44.5%. The growth inhibition in experiment [3] (setting [7]) was -1%; in experiment [3] (setting [8]), 30%; in experiment [3] (at 50.0 µM), 58.5%; in experiment [4] (setting [7]), 31%; in experiment [4] (setting [8]) it was 42%; in experiment [4] (at 50.0 µM) it was 35%. Further, the growth inhibition in experiment [5] (setting [7]) was -16%; in experiment [5] (setting [8]), -4%; in experiment [5] (at 50.0 µM) it was 50.8%; in experiment [6] (setting [7]), 10%; in experiment [6] (setting [8]), 57%; in experiment [6] (at 50.0 µM), 45.6%.

Take `NCCBr`: the growth inhibition in experiment [1] (setting [7]) was 0%; in experiment [1] (setting [8]) it was -26%; in experiment [1] (at 50.0 µM), -8.5% and -19.5%; in experiment [2] (setting [7]) it was -1%; in experiment [2] (setting [8]), 1%; in experiment [2] (at 50.0 µM) it was -7.65% and -21.2%. The growth inhibition in experiment [3] (setting [7]) is -3%; in experiment [3] (setting [8]) it was -4%; in experiment [3] (at 50.0 µM), 6.55% and -5.6%; in experiment [4] (setting [7]), 3%; in experiment [4] (setting [8]), -3%; in experiment [4] (at 50.0 µM) it was -23.7% and -8.9%. The growth inhibition in experiment [5] (setting [7]) was -25%; in experiment [5] (setting [8]) it was -6%; in experiment [5] (at 50.0 µM) it was -0.55% and 1.2%; in experiment [6] (setting [7]), 4%; in experiment [6] (setting [8]) it was -2%; in experiment [6] (at 50.0 µM) it was 2.25% and -0.05%.

These data come from PubChem BioAssay (NCI).
